# Most compounds without a hit are left out; they make up all but 1.6% or so of the library.
# PKA-R1A activ: activators of PKA-R1A holoenzyme, primary screen, biochemical, fluorescence polarization, Cy5-IP20, bovine R1A, mouse PKAc | cAMP-dependent protein kinase type I-alpha regulatory subunit (Bos taurus) + … | PKA-R1A dissociation; scaled: DMSO 0%, 113 µM cGMP 100% | activation, % at 11.4 µM | 340,000 compounds, 0.083% hits | AID 504707, 2011;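 active = percent activation above the mean of all tested compounds plus 3 SD, cut at about 19% in these data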;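 note: higher means more PKAc released from R1A so a rise in polarization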
# ATG4B inhibitor: ATG4B protease inhibitors, primary screen, biochemical, fluorescence, uHTS; Cysteine protease ATG4B (Homo sapiens), Q9Y4P1; ATG4B cleavage of LC3-PLA2, NBD-HPC fluorescence, 1 h; inhibition, % at 8.33 µM; 340,000 compounds, 0.51% hits; AID 504462, 2011; in the data active = inhibition above about 40%
# NRP1-CendR mod: modulators of CendR peptide binding to NRP-1, primary screen, biochemical, fluorescence polarization, uHTS; Neuropilin-1 (Homo sapiens), O14786; FAM-RPARPAR peptide binding to NRP-1; inhibition, % at 25 µM; 360,000 compounds, 0.85% hits;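 active = inhibition or corrected inhibition above about 18%, plus a signal ratio from 0.5 to 1.5, limit read from the data, passing the limit was not always enough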
# PKA-R2B activ: activators of PKA-R2B holoenzyme, primary screen, biochemical, fluorescence polarization, Cy5-IP20, human; PKA-R2B holoenzyme dissociation; R2B truncated from residue 108, S112A mutant; 0% DMSO only, 100% 113 µM cGMP; activation, % at 11.4 µM; 340,000 compounds, 0.079% hits; AID 504700, 2011;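 active = activation above a cutoff set at the mean over all compounds plus 3 SD, cut at about 18% in these data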;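 note: higher means more holoenzyme dissociation and a rise in polarization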
# VLA-4 inh: inhibition in human VLA-4 binding assay, primary screen, VLA-4 allosteric modulator project, MLPCN library, flow cytometry, VLA-4 expressing cells | AID 2557, 2010 | ligand binding flow cytometry | Integrin alpha-4 (Homo sapiens), P13612 | 330,000 compounds, 0.2% hits | inhibition, % (about 7 µM as worked out from the volumes in the protocol); in the data active = inhibition above about 50%
# Target sequence (P13612 whole entry, looked up): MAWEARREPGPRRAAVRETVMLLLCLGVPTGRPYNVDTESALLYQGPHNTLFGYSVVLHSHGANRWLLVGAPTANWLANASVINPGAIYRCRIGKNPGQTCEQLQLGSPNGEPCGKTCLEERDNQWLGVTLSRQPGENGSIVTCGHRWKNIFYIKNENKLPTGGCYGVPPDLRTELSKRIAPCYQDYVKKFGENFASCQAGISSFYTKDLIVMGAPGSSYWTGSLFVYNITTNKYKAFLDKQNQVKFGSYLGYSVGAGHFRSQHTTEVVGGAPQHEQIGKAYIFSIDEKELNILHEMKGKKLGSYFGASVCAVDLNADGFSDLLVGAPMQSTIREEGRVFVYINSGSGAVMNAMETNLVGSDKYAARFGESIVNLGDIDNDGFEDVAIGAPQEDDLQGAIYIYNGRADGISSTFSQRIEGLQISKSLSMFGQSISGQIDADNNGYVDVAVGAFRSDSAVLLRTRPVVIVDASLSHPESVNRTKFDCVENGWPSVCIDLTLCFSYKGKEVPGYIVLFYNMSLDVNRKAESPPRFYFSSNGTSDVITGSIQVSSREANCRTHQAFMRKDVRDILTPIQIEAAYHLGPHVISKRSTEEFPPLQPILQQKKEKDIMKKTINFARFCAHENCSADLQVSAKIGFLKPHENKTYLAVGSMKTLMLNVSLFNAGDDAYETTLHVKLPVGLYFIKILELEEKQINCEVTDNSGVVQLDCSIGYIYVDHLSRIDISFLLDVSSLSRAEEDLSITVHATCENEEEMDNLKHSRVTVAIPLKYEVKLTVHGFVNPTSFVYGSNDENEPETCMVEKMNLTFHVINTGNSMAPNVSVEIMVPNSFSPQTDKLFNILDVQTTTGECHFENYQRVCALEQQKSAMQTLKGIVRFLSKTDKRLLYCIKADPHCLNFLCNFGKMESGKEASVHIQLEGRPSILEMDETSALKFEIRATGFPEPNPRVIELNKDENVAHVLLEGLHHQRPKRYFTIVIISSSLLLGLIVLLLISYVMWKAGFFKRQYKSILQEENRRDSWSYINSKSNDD
# Numbers stand for hits; n = inactive; x = not tested or not shown.
SMILES,PKA-R1A activ,ATG4B inhibitor,NRP1-CendR mod,PKA-R2B activ,VLA-4 inh
COC(=O)c1sccc1NC(=O)Nc1ccccc1F,n,n,n,n,n
COc1cc(C(=O)OCCCOC(=O)c2cc(OC)c(OC)c(OC)c2)cc(OC)c1OC,n,n,22,n,n
CCCS(=O)(=O)NC(=O)C1(C)CCCN(C(=O)c2cc(C)nn2C(C)(C)C)C1 (stereo not drawn),x,x,n,x,x
COCCN1C[C@@H](CO)O[C@@H](n2cnc3c(N(C)C(C)C)ncnc32)C1,x,x,23.9,x,x
c1ccc2c(CNc3ccc(CNc4ncn[nH]4)cc3)cccc2c1,n,n,31.9,n,n
CC(C)(C)OC(=O)NCc1ccc(CNC(=O)c2nc[nH]c2C(=O)N2CCc3ccccc3C2)cc1,n,n,35,n,n
COc1ccc(-c2oc3ccccc3c(=O)c2OC(=O)c2ccc(C)cc2)cc1,n,n,n,n,n
C(=C\c1ccccc1)/CSc1nnc(-c2ccncc2)n1Cc1ccco1,n,n,n,n,n
OC(c1ccccc1)(c1ccccc1)C1CCN(CCCOc2ccc3c(c2)CCCC3)CC1,x,x,n,x,x
O=C(CCC(=O)Nc1ccccc1Cl)NN=C1CCCC1,n,n,22,n,n
CCOc1c2ccc(C(=O)NCc3ccc4c(c3)OCO4)cc2nn1CCOC,n,n,18.0,n,n
Nc1cccc2c(O)cc(S(=O)(=O)O)cc12,n,n,n,n,x
COc1ccccc1NC(=S)N(Cc1ccco1)Cc1cc2cccc(C)c2[nH]c1=O,n,n,40,n,n
COc1ccc2c(c1)C(c1ccc(C)o1)=NNC(c1cccnc1)=N2,n,n,n,n,n
Nc1cc(=O)[nH]c2ncnn12,n,n,n,n,x
CCN(CC(=O)NCc1cccs1)S(=O)(=O)c1ccc(C(C)C)cc1,n,n,31.6,n,n
CCCc1nnc(NC(=O)c2cc3ccccc3oc2=O)s1,n,n,26,n,n
CCn1c(SCC(=O)N/N=C/C=C\c2ccccc2[N+](=O)[O-])nnc1-c1ccccc1,n,n,n,n,n
O=C(c1ccccc1-c1ccccc1)N1CCCCC1,n,n,22.9,n,n
COc1cccc(/C=N/NC(=O)c2ccc(-n3cnnn3)cc2)c1,n,n,n,n,x
O=c1[nH]cnc2c1C(c1ccc(Cl)cc1)c1c(nc[nH]c1=O)O2,18.9,n,n,n,n
CCCCN(C(=O)c1ccc(C)c(S(=O)(=O)N2CCOCC2)c1)c1c(N)n(CC(C)C)c(=O)[nH]c1=O,n,n,n,n,n
O=C(O)c1ccc(NC(=O)C2C3CCC(O3)C2C(=O)O)cc1 (stereo not drawn),n,n,n,n,n
O=[N+]([O-])c1c(Nc2ccccc2O)cc(Cl)c2nonc12,n,n,n,n,n
C[C@@H]1CN([C@@H](C)CO)C(=O)CCCn2nncc2CO[C@@H]1CN(C)S(=O)(=O)c1ccc2ccccc2c1,n,x,n,n,x
SMILES,PKA-R1A activ,ATG4B inhibitor,NRP1-CendR mod,PKA-R2B activ,VLA-4 inh
COc1ccc(NC(=O)COC(=O)Cn2cnc3ccccc3c2=O)c(OC)c1,n,n,n,n,n
CCN(CC)c1ccc2cc(C(C)=O)c(=O)oc2c1,n,n,n,n,n
Cc1ccc(NC(=O)CN(C)S(=O)(=O)c2cccc3cccnc23)cc1C,n,n,n,n,n
CC1CN(C(=O)c2ccccc2NS(=O)(=O)c2ccc(Cl)cc2)CC(C)O1 (stereo not drawn),n,n,19,n,n
Cc1cc(NC(=O)CCC(=O)N(CC(=O)NC2CCCC2)c2ccc(F)c(Cl)c2)no1,n,n,n,n,n
CCOc1ccc(-c2cc(C(=O)Nc3ccc4c(c3)OCCO4)c3ccccc3n2)cc1,n,n,56.4,n,n
CC(=O)c1ccc(S(=O)(=O)N2CCN(CC(=O)Nc3ccccc3C(=O)NC3CC3)CC2)cc1,n,n,17,n,n
CC#CCN(Cc1ccco1)C(=O)C1CCC(=O)N(Cc2ccccc2F)C1 (stereo not drawn),n,n,23.3,n,n
Fc1ccc2c(c1)C(c1ccncc1)=NNC(c1ccc(Br)cc1)=N2,n,n,n,n,n
O=C(O)c1cc(Nc2cc(Cl)c3nonc3c2[N+](=O)[O-])ccc1O,n,n,25,n,n
COc1cccc(-c2c(C(=O)O)cc(O)c3ccc(OC)cc23)c1,n,n,n,n,x
CC(=O)Nc1ccc(S(=O)(=O)N2CCN=C2SCc2cccnc2)cc1,n,n,29,n,n
CC1(C)CC(=O)C2=C(C1)OC(N)=C(C#N)C2c1ccccc1[N+](=O)[O-] (stereo not drawn),n,n,36,n,n
CCCCc1ccc(S(=O)(=O)NC(=O)C2(C)CCN2C(=O)Cc2ccccc2)cc1 (stereo not drawn),x,x,n,x,x
CCCCc1nnc(NC(=O)CN2C(=O)c3ccccc3C2=O)s1,n,n,n,n,n
O=C(NCc1ccccc1)c1cccc(S(=O)(=O)N2CCCCC2)c1,n,n,30.8,n,n
O=C1NC(=S)S/C1=C\c1ccc(SCc2ccco2)o1,n,67,n,n,n
CCOC(=O)C1(Cc2ccccc2Cl)CCN(C(=O)CN2CCOC2=O)CC1,n,n,23,n,n
CCCCC(=O)N(C)c1c(CC)nc2c(OCc3ccccc3C)cccn12,x,x,21.8,x,x
COc1cccc(-c2nc(CS(=O)(=O)CC(=O)NCc3ccc(Cl)cc3)c(C)o2)c1,n,n,20,n,n
Cc1nc(NCc2ccco2)c2cn[nH]c2n1,n,n,27.7,n,x
Cc1ccnc(N2C(=O)c3cccc4c([N+](=O)[O-])ccc(c34)C2=O)c1,n,n,36,n,n
CCSc1nnc(-c2cnn(-c3ccccc3)c2-n2cccc2)n1C,n,n,44,n,n
COc1ccccc1N(C)S(=O)(=O)c1ccc(C(=O)N(CC(N)=O)C(C)C)cc1,n,n,25,n,n
C=CCn1c(-c2cccc(Cl)c2)n[nH]c1=S,n,n,n,n,n
O=C(NCC(=O)N1CCN(c2ccccc2O)CC1)c1cccs1,n,n,n,n,n
Cc1noc(C)c1C(=O)N1CCC1(C)C(=O)NS(=O)(=O)c1cccc(Cl)c1 (stereo not drawn),x,x,41,x,x
CCCn1nc2cc(C(=O)NCc3ccc(OC(F)(F)F)cc3)ccc2c1OCC,n,n,18.8,n,x
COc1cc(/C=C/C(=O)CC(=O)/C=C/c2ccc(O)c(OC)c2)ccc1O,n,49,n,n,n

# From PubChem BioAssay
